The text below walks through data of the supplement of paper PMC10849652.

About 8,800 targets were measured; listed, in parts, are those with a hit and a random draw of the rest. About 0.5% of all pairs of compound and target were hits.

Sequence of UniProt Q13535 (Q13535 whole entry, looked up): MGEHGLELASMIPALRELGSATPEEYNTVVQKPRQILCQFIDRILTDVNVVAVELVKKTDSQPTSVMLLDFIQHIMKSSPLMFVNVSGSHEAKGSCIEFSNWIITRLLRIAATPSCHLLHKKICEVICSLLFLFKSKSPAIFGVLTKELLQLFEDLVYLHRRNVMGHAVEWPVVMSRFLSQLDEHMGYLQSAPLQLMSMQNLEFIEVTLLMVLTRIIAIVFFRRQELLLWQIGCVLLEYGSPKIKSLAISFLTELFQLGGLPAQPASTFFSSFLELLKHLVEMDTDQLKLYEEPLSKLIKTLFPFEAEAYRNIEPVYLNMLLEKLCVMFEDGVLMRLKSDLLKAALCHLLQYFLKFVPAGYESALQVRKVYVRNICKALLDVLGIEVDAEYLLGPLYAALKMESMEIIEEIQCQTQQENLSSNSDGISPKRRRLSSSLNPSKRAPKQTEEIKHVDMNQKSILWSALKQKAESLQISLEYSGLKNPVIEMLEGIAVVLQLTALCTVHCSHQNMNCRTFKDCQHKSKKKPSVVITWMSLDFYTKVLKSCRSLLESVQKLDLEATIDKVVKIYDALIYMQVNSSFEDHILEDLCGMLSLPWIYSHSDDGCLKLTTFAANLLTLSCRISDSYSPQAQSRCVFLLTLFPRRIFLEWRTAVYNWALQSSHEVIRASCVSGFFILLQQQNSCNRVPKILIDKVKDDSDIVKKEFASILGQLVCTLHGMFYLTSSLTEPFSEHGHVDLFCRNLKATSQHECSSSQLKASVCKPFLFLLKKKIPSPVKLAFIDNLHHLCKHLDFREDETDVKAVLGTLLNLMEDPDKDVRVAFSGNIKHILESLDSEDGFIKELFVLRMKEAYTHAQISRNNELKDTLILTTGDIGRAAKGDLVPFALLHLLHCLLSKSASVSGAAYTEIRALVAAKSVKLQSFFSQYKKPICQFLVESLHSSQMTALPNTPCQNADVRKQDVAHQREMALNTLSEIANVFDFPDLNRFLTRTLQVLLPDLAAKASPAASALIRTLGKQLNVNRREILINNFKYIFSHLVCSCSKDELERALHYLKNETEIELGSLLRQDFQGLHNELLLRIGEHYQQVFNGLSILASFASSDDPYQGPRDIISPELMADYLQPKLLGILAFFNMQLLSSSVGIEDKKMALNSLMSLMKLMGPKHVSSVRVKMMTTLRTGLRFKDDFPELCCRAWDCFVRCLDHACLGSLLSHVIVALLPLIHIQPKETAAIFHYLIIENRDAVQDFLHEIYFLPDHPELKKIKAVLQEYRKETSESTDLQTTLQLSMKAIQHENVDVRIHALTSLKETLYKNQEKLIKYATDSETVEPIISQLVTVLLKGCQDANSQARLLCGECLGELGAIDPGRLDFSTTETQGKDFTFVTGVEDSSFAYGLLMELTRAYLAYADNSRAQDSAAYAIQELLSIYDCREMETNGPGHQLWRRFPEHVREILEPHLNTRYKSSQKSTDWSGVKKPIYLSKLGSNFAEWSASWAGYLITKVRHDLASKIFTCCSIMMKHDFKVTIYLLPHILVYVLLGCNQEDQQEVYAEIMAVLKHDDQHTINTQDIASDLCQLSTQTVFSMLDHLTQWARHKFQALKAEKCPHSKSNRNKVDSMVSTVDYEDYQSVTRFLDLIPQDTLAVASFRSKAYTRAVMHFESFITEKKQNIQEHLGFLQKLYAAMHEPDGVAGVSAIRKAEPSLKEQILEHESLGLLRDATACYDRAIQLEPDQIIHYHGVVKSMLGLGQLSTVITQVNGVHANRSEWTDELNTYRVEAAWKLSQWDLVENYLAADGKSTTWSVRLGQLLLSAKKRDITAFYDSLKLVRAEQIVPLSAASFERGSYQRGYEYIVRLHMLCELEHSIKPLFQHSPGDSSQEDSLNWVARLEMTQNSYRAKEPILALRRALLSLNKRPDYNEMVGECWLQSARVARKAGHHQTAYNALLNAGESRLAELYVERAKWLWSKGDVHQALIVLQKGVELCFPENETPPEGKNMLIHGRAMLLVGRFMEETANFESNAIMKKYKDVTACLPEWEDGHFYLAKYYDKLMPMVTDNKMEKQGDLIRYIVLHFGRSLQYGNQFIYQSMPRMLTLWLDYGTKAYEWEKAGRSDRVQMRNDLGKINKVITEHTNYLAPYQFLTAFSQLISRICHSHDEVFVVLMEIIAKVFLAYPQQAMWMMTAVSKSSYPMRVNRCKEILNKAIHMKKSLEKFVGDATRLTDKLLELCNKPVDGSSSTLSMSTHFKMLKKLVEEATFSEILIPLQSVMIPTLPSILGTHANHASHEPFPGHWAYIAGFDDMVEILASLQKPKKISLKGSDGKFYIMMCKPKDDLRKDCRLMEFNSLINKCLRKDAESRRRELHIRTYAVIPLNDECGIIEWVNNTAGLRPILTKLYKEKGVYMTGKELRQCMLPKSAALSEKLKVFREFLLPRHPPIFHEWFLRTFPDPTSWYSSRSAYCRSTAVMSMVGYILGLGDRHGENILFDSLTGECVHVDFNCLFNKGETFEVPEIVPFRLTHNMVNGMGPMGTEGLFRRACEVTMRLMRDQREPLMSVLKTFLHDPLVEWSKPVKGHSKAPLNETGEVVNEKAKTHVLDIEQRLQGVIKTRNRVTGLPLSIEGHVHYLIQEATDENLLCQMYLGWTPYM
Sequence of UniProt P20248 (P20248 whole entry, looked up): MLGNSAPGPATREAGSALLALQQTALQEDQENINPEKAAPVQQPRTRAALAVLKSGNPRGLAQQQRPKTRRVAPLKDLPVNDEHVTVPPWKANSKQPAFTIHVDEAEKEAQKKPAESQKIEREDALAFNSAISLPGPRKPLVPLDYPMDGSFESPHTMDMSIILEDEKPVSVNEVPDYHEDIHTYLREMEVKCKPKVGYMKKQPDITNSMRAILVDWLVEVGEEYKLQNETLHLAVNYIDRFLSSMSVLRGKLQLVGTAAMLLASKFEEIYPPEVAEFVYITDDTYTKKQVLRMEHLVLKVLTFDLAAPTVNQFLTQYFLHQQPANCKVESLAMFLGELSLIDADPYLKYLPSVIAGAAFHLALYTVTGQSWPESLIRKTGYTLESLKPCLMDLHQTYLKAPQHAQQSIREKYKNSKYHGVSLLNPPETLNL
Sequence of UniProt O75419 (O75419 whole entry, looked up): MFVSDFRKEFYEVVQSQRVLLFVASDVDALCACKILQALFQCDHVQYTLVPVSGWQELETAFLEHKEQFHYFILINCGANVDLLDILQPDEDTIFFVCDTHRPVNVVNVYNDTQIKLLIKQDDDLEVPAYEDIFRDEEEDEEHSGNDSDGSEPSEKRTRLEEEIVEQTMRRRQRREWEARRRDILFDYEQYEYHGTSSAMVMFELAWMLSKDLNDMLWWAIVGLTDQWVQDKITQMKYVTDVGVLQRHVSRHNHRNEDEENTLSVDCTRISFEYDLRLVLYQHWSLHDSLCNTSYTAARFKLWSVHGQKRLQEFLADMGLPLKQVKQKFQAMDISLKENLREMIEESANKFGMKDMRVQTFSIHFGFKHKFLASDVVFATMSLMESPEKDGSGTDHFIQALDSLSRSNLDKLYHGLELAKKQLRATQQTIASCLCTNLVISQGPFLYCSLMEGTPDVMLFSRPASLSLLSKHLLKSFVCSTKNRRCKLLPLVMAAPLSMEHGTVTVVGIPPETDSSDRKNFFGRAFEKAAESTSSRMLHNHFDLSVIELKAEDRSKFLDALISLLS
Sequence of UniProt P08962 (P08962 whole entry, looked up): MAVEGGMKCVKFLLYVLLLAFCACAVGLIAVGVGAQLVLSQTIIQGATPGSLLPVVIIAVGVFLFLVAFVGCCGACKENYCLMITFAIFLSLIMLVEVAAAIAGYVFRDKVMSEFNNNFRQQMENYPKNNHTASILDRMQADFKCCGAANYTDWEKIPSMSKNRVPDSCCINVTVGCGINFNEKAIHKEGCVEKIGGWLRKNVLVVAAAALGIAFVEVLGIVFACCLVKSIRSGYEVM
Sequence of UniProt Q9Y487 (Q9Y487 whole entry, looked up): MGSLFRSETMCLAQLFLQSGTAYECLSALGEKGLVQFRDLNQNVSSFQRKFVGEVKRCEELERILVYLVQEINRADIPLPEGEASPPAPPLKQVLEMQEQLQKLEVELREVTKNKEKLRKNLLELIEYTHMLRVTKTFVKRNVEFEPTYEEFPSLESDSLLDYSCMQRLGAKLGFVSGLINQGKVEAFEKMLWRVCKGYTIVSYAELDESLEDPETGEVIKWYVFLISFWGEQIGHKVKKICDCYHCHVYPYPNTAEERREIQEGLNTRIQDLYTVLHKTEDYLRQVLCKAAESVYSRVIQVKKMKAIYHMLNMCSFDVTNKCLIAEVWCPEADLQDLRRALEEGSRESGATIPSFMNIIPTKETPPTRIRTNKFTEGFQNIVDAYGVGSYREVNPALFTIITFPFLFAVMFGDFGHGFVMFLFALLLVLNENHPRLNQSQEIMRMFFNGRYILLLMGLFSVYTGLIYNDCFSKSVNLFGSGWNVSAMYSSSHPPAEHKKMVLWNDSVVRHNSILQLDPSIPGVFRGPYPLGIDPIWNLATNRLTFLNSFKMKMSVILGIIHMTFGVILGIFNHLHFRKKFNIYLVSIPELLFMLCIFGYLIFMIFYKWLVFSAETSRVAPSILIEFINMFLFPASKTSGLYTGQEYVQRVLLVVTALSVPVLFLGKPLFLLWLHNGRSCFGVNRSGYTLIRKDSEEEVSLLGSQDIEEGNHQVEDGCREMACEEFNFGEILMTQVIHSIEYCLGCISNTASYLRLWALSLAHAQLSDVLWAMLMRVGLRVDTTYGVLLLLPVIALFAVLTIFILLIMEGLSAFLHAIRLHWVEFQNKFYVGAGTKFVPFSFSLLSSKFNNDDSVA
Sequence of UniProt Q9H3Q1 (Q9H3Q1 whole entry, looked up): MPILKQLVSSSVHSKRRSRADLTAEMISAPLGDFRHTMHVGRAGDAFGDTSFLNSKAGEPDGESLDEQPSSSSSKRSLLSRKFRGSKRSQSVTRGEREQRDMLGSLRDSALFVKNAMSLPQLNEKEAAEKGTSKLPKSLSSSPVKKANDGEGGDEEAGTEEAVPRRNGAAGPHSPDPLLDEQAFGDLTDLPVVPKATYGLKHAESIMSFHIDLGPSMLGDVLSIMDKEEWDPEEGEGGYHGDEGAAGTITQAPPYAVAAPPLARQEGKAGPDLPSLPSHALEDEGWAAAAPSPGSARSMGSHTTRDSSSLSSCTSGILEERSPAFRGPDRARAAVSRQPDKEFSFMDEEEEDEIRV

Compound in the assay: Cc1ccc(NC(=O)c2ccc(CN3CC[C@H](N(C)C)C3)c(C(F)(F)F)c2)cc1Nc1nccc(-c2cncnc2)n1 [bafetinib]
Kind of assay: log2 fold change, soluble protein after heating vs DMSO (PISA); higher = thermal stabilisation; K562 lysate, 10 uM; active = over 0.2 and 3.5 SD of the protein, either way, in both replicates (recomputed). In outline: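 Quantification was by TMTpro 16plex LC-MS/MS with equalised channel sums, applied to the supernatant after 21,000xg for 90 min. Samples were crude K562 extract at 1 mg/mL protein in PBS pH 7.4 with 1 mM MgCl2, treated with 10 μM compound for 30 min, heated for 3 min across 48°C-58°C, pooled and brought to 0.5% NP-40 at 4°C. Values are log-two fold changes in thermal stability relative to solvent controls, from duplicates.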
With CD63 (UniProt P08962), the log2 fold change was -0.08 (inactive).
Turning to ATR (UniProt Q13535), the log2 fold change is -0.033 (inactive).
Regarding CCDC47 (UniProt Q96A33), the log2 fold change was -0.031 (inactive).
With CCNA2 (UniProt P20248) the figure was 0.027 (inactive); with CHD4 isoform 2 (UniProt Q14839), -0.05 (inactive); with CENPQ (UniProt Q7L2Z9), 0.017 (inactive).
Turning to BLM (UniProt P54132), the log2 fold change is -0.049 (inactive).
Consider ATP6V0A2 (UniProt Q9Y487), for which the log2 fold change was -0.046 (inactive).
For BTAF1 (UniProt O14981) the value was -0.056 (inactive).
With CDC42EP4 (UniProt Q9H3Q1), the log2 fold change is -0.027 (inactive).
For the target BMS1 (UniProt Q14692), the log2 fold change is -0.032 (inactive).
Consider CDK9 isoform 2 (UniProt P50750), for which the log2 fold change was -0.125 (inactive).
Turning to C12orf45 (UniProt Q8N5I9), the log2 fold change was 0.001 (inactive).
On to BCKDHB (UniProt P21953), for which the log2 fold change was -0.052 (inactive).
In the case of CDC45 isoform 3 (UniProt O75419), the log2 fold change is -0.077 (inactive).
For BUD23 isoform 3 (UniProt O43709) the value was -0.088 (inactive); for CARD9 (UniProt Q9H257), -0.145 (inactive).
